Experiment [1] is described as follows: binders of probe aFSTL3 on microarray, primary screen, stem cell growth factor project, biochemical, small-molecule microarray, fluorescence 635/667 (AID 1064).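 Note: measures binding of the biotinylated anti-FSTL3 antibody to printed compounds.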 The note with it: higher = more signal.
Experiment [2] in a line: binders from COS7 lysate, DM2A8 probe, primary screen, torsin A project, cell lysate, small-molecule microarray, fluorescence 635/667 (AID 1065). The conditions noted are these: higher = more signal, COS7 lysate expressing mutant human TOR1A.
The nature of experiment [3]: binders of probe aFGF2 on microarray, primary screen, stem cell growth factor project, biochemical, small-molecule microarray, fluorescence 635/667 (AID 1067).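 Note: measures binding of biotinylated aFGF2 protein to printed compounds on slides; z-score merges feature fluorescence and signal-to-noise across triplicate slides.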 The note with it: higher = more signal.
A short description of experiment [4]: binders of probe aFGF10 on microarray, primary screen, stem cell growth factor project, biochemical, small-molecule microarray, fluorescence 635/667 (AID 1071).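 Note: score merges 667 nm spot intensity and signal to noise from triplicate slides.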 The note with it: higher = more signal.
Experiment [5] deals with Neurogenic locus notch homolog protein 2 (Homo sapiens) (UniProt Q04721). The experiment in a line: Notch2 binders on small-molecule microarrays, primary screen, biochemical, small-molecule microarray, 635 nm fluorescence, stem cell growth factors (AID 1073). The note with it: Notch2 binding, higher = more signal.
Experiment [6] concerns the target Pro-neuregulin-1, membrane-bound isoform (Homo sapiens) (UniProt Q02297). The experiment can be described thus: NRG1 binders on small-molecule microarrays, primary screen, psychiatric disease protein project, biochemical, small-molecule microarray, fluorescence 635/667 (AID 1075).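 Note: score combines 667 nm spot fluorescence with signal to noise.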 The conditions noted are these: NRG1 binding, 635 nm fluorescence, higher = more signal.

Experiment [7] has as its system Neuregulin-1 EGF-like domain. The experiment can be described thus: binders of neuregulin-1 EGF-like domain, primary screen, biochemical, small-molecule microarray, 635 nm fluorescence (AID 1081).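 Note: binding of the protein to compounds printed on small-molecule microarray slides.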 The note with it: small-molecule microarray binding, higher = more signal.
Experiment [8] can be described thus: FRG1 promoter luciferase signal modulators, primary screen, FRG1 inhibition for FSHD, cell-based, C2C12 myotubes, firefly/Renilla luciferase, luminescence (AID 1084). The note with it: higher = more signal, called active from +8 up or from −8 down.
The nature of experiment [9]: binders of probe aFST on microarray, primary screen, stem cell growth factor project, biochemical, small-molecule microarray, fluorescence 635/667 (AID 1086).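 Note: score merges 667 nm fluorescence with signal-to-noise of each printed compound spot.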 The conditions noted are these: higher = more signal.
A short description of experiment [10]: binders of probe aHhip on microarray, primary screen, stem cell growth factor project, biochemical, small-molecule microarray, fluorescence 635/667 (AID 1087).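 Note: score merges spot fluorescence at 667nm with spot signal to noise ratio.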 The note with it: higher = more signal.
In experiment [11] the test system is PRMT1 (protein arginine N-methyltransferase 1). The experiment in a line: PRMT1 binders on small-molecule microarrays, primary screen, biochemical, small-molecule microarray, 635 nm fluorescence (AID 1088).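 Note: binding of Prmt1 protein to compounds spotted on small-molecule microarray slides.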 The conditions noted are these: small-molecule microarray binding, higher = more signal.
Experiment [12] in a line: yeast growth modulation, basal conditions, primary screen, YJM789 clinical isolate, OD600, 24 h (AID 1089).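 Note: growth of clinical yeast isolate S. cerevisiae YJM 789 seeded 1000 cells per well; test concentration not given here.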 The conditions noted are these: S. cerevisiae YJM789 growth, higher = more signal, called active from +8 up or from −8 down.
Experiment [13] can be described thus: fission yeast growth modulation, primary screen, strain 972, OD600, 24 h, no modulator (AID 1090).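 Note: basal condition with compound alone and no growth modifier present; test concentration not given here.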 The note with it: S. pombe 972 growth, higher = more signal, called active from +8 up or from −8 down.
Experiment [14] is described as follows: S. cerevisiae growth modulation with rapamycin, primary screen, strain BY4716, OD600, 96 h (AID 1091). Note: test concentration not given here. The conditions noted are these: higher = more signal, called active from +8 up or from −8 down.
Experiment [15] concerns the target Torsin-1A-interacting protein 2 (Homo sapiens) (UniProt Q8NFQ8). The experiment can be described thus: LULL1 binders on small-molecule microarray, primary screen, cell lysate, human LULL1 lysate, 635/667 nm fluorescence (AID 1092).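 Note: probe is lysate of COS7 cells overexpressing human LULL1; score merges per-feature 667 nm fluorescence with signal-to-noise.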 The conditions noted are these: hLULL1 lysate binding, 635 nm fluorescence, higher = more signal.
Experiment [16] in a line: E. coli growth modulation, two-sided OD650, primary screen, E. coli filamentation project, strain DRC41, 24 h (AID 1093).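 Note: MC1000 strain lacking acrAB efflux and sulA so SOS filamentation is blocked; test concentration not given here.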 The note with it: OD650, 24 h, higher = more signal, called active from +8 up or from −8 down.
Experiment [17] can be described thus: small-molecule microarray binders of probe aLefty2, primary screen, biochemical, biotinylated probe, 635/667 nm fluorescence (AID 1094).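 Note: score merges spot fluorescence near 667 nm with spot signal-to-noise ratio.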 The conditions noted are these: higher = more signal.
Experiment [18] deals with Noggin (protein binding on small-molecule microarray). The experiment in a line: Noggin binders on small-molecule microarray, primary screen, biochemical, 635/667 nm fluorescence (AID 1095).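 Note: score merges 667 nm feature fluorescence with signal to noise over triplicate slides.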 The conditions noted are these: 635 nm fluorescence, higher = more signal.
The target in experiment [19] is Neurogenic locus notch homolog protein 3 (Homo sapiens) (UniProt Q9UM47). The experiment in a line: NOTCH3 binders on small-molecule microarray, primary screen, biochemical, 635/667 nm fluorescence (AID 1096). The conditions noted are these: NOTCH3 binding, 635 nm fluorescence, higher = more signal.
Experiment [20] is described as follows: small-molecule microarray binders of probe aEGFR, primary screen, biochemical, biotinylated probe, 635/667 nm fluorescence (AID 1097).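 Note: probe is a biotinylated anti-EGFR antibody binding compounds printed on slides; score combines fluorescence near 667 nm and signal to noise of each spot.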 The conditions noted are these: higher = more signal.

Calls of active or inactive are those of the source.

Chain of Pro-neuregulin-1, membrane-bound isoform (Homo sapiens) (Q02297 whole entry, looked up, canonical isoform): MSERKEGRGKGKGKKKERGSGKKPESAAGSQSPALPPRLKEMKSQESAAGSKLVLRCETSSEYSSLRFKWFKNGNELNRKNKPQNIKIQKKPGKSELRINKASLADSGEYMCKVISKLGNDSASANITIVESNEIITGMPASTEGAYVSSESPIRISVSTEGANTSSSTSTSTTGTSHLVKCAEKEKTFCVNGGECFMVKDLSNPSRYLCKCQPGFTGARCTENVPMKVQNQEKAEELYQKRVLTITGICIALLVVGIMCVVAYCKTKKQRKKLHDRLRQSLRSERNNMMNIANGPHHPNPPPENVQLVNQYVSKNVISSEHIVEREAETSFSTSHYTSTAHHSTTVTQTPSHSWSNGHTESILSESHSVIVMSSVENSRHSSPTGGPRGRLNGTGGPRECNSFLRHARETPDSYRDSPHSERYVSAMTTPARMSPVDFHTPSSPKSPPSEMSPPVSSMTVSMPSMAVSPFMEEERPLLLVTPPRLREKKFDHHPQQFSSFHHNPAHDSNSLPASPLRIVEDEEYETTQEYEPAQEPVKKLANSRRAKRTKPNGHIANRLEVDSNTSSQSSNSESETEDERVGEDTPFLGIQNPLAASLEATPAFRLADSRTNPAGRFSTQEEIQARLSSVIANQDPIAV
Chain of Neurogenic locus notch homolog protein 2 (Homo sapiens) (Q04721 whole entry, looked up, canonical isoform): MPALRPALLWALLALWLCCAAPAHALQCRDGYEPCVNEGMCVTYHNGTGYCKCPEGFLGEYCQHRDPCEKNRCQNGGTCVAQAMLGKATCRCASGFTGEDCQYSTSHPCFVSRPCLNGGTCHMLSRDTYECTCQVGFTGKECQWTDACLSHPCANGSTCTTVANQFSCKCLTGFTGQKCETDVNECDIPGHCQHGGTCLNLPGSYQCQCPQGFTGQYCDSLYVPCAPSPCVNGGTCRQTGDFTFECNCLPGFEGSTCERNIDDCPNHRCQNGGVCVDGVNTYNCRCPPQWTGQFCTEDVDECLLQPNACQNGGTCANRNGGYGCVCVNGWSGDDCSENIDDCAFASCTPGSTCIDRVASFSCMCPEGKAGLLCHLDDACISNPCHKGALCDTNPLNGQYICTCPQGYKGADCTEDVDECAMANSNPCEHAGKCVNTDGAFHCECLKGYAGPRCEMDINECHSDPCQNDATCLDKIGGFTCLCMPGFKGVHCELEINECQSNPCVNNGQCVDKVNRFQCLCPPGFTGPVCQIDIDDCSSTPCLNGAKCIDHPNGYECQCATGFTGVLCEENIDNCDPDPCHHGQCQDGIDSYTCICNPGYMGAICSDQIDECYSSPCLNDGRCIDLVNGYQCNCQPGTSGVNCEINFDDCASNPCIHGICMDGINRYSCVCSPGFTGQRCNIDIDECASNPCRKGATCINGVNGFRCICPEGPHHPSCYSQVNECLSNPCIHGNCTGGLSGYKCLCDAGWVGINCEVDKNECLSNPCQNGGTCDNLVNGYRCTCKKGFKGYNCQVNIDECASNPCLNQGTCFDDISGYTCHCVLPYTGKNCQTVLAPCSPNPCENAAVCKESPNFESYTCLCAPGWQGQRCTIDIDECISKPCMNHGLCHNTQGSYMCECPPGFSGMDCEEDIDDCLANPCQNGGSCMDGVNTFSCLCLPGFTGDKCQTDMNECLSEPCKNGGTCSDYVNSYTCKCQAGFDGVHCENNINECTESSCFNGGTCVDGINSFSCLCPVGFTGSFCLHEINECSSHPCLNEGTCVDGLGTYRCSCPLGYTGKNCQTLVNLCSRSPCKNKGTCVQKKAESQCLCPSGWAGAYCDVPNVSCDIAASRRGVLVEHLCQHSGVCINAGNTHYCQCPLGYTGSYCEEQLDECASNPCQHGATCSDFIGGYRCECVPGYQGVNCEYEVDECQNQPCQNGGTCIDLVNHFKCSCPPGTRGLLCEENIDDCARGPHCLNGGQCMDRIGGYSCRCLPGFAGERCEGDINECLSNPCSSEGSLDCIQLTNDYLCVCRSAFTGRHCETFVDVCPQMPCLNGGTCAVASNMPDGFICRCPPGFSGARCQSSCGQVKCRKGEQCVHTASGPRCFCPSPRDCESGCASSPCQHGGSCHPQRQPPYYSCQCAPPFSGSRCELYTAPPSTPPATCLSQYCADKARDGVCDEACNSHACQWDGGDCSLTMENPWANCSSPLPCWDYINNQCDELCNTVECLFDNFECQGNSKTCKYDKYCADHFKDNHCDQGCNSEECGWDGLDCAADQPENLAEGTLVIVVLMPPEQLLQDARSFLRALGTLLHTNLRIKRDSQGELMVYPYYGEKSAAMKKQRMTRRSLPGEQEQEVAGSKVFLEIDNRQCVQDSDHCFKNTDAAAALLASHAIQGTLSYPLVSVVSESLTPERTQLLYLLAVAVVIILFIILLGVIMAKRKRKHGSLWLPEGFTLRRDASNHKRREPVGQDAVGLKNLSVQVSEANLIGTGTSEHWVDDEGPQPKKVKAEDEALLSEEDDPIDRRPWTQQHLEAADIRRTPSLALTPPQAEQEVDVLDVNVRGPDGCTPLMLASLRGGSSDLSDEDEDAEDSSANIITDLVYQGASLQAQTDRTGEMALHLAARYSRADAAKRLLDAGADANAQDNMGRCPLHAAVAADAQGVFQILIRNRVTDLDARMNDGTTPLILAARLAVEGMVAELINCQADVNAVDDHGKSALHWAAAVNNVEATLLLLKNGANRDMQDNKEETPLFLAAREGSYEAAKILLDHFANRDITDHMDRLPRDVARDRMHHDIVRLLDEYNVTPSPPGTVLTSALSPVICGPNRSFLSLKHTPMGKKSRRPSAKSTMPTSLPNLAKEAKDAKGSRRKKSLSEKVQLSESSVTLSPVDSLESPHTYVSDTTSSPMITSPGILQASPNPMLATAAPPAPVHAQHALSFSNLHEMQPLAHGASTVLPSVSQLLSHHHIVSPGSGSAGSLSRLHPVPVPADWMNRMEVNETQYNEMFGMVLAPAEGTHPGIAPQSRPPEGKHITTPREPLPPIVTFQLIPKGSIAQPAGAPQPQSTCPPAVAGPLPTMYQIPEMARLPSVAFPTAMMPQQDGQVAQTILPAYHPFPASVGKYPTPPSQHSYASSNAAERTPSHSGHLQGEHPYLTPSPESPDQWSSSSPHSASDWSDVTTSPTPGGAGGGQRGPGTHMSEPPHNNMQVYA
Chain of Torsin-1A-interacting protein 2 (Homo sapiens) (Q8NFQ8 whole entry, looked up): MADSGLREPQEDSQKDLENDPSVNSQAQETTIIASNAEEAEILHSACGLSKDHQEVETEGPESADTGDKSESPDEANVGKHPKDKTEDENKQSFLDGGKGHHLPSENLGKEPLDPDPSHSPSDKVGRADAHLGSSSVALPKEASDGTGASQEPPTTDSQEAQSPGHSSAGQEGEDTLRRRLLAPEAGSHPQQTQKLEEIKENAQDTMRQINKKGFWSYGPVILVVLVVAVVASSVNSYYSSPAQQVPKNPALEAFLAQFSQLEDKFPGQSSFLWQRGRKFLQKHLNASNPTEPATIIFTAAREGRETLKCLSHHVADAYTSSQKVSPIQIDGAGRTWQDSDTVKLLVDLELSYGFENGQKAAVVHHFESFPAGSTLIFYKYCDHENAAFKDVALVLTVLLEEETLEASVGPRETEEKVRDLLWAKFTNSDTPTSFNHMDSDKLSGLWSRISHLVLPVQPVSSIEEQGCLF

Regarding `O=C1NC(=O)C2C1C=CC(C(O)c1ccc(-c3ccccc3)s1)N2Nc1ccccn1` (stereo not given), the composite z-score in [1] is 0.536; in experiment [2], 0.259; in [3], -0.0605; in [4], 0.444; in experiment [5], 1.31; in experiment [6], 1.27. Further, the composite z-score in experiment [7] is 0.988; in experiment [9] it was 0.781; in [10], -0.191; in experiment [11] it was 0.189; in [15], 1.76; in experiment [17], 0.129. Moreover, the composite z-score was -0.0414 in experiment [18], 0.418 in experiment [19] and -0.0085 in [20]. Moreover, the z-score in [8] was 0.703 (inactive); in experiment [12] it was -0.3 (inactive); in experiment [13], 1.01 (inactive); in experiment [14] it was 0.499 (inactive); in [16], 0.0076 (inactive).
As to `CC(C)CN1C(=O)[C@@]2(Cc3ccccc31)c1ccccc1C(=O)N(Cc1ccccc1)[C@H]2c1ccc(CO)cc1`, the composite z-score was 0.849 in experiment [1]; -0.675 in experiment [2]; -0.148 in experiment [3]; -0.0466 in experiment [4]; -0.713 in experiment [5]; -0.544 in experiment [6]. Further, the composite z-score in experiment [7] is -0.152; in [9] it was -0.759; in [10] it was -0.261; in [11], -0.594; in experiment [15] it was 0.771; in experiment [17], -0.131. Besides, the results for the composite z-score in experiment [18], in experiment [19] and in experiment [20] were -0.34, -0.395 and -0.348, respectively. Besides, the z-score in [8] was -0.314 (inactive); in experiment [12] it was -0.0832 (inactive); in experiment [13], -0.519 (inactive); in experiment [14], -1.46 (inactive); in [16], -0.336 (inactive).
For the molecule `O=C1NC(=O)C2C1C=CC(C(O)c1ccc3c(c1)OCO3)N2Nc1ccc(Cl)cc1Cl` (stereo not given), the composite z-score in [1] is 0.358; in experiment [2], -0.173; in [3], -0.0274; in [4] it was 0.218; in [5] it was 1.22; in experiment [6], 1.73. Moreover, the composite z-score in experiment [7] was 0.543; in experiment [9] it was 0.176; in experiment [10] it was -0.291; in experiment [11], 0.0405; in experiment [15] it was 2.94; in experiment [17] it was 0.15. In addition, the results for the composite z-score in experiment [18], in experiment [19] and in experiment [20] were 0.132, 0.361 and -0.108, respectively. The z-score in experiment [8] is 1.28 (inactive); in experiment [12], -3.53 (inactive); in experiment [13], -0.462 (inactive); in experiment [14], 0.142 (inactive); in experiment [16], -1.14 (inactive).
Consider `COc1cc2c(cc1OC)CN(C(=O)[C@@H]1[C@H]3C(=O)O[C@H](c4ccccc4)[C@H](c4ccccc4)N3[C@H](c3ccc(OCCO)cc3)[C@@]13C(=O)Nc1ccc(C#CCCO)cc13)CC2`, for which the composite z-score is -0.0108 in [1]; 0.718 in experiment [2]; 0.105 in experiment [3]; 0.944 in experiment [4]; 1.56 in experiment [5]; 1.58 in experiment [6]. In addition, the composite z-score turned out to be 1.27 in experiment [7]; 0.0774 in experiment [9]; 0.169 in [10]; 1.54 in [11]; 3.38 in experiment [15]; 0.674 in [17]. Besides, the results for the composite z-score in experiment [18], in experiment [19] and in experiment [20] were 1.46, 1.08 and 0.276, respectively. Also, the z-score in [8] was 0.838 (inactive); in experiment [12] it was 1.68 (inactive); in experiment [13] it was -0.283 (inactive); in experiment [14], 3.2 (inactive); in experiment [16], 2 (inactive).
Take `COC(=O)C(CC#Cc1ccc2c(c1)[C@]1(C(=O)N2)[C@H](C(=O)N2CCc3cc(OC)c(OC)cc3C2)[C@H]2C(=O)O[C@H](c3ccccc3)[C@H](c3ccccc3)N2[C@@H]1c1ccc(O)cc1)C(=O)OC`: the composite z-score was 0.145 in [1]; 0.305 in experiment [2]; 0.0276 in [3]; 0.734 in [4]; 1.32 in experiment [5]; 1.69 in [6]. In addition, the composite z-score in experiment [7] stood at 1.35; in experiment [9] it was 0.288; in experiment [10] it was 0.644; in experiment [11] it was 1.48; in [15], 2.83; in experiment [17], 0.157. Also, the composite z-score in experiment [18] came to 1.88; in [19], 1.09; in experiment [20] it was 0.404. The z-score is 1.77 (inactive) in experiment [8]; 2.78 (inactive) in experiment [12]; 0.355 (inactive) in experiment [13]; 2.62 (inactive) in [14]; 2.04 (inactive) in experiment [16].

Source of the values: PubChem BioAssay.
